{"source": "PubChem BioAssay AID1852", "about": "(Sanford-Burnham Center for Chemical Genomics, 2009)", "note": "Among all 2,500 compounds or so, about 1,100 (44%) were called active. The set was probably picked from earlier hits. The list shows a part of the results. A number with no mark means an inactive call.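 How the source made its calls: active means inhibition above 50% at 4 µM in the single-point screen; inactive means inhibition of 50% or less.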"}
{"experiment": "TNF-a-driven NF-kB reporter inhibitors, primary screen, selectivity assay for NOD1/NOD2 signaling inhibitor project, cell-based, HEK293T NF-kB-Luc, luminescence (AID 1852)", "details": "TNF-a induced, 14 h, at 4 µM, hits give high values"}
{"smiles": "CC(C)(C)CC(=O)Nc1ccc(S(=O)(=O)N2CCCC2)cc1", "inhibition": "15.8%"}
{"smiles": "COc1ccccc1NC(=O)CSc1nc2sc(C)c(C)c2c(=O)n1C", "inhibition": "26.3%"}
{"smiles": "O=C(Cn1ncc(Cl)c(Cl)c1=O)N1CCc2ccccc21", "inhibition": "73% (active)"}
{"smiles": "CC1Cc2cc(S(=O)(=O)N3CCN(c4ccc(Cl)cc4)CC3)ccc2N1C(=O)C1CC1", "note": "(stereo unspecified)", "inhibition": "8.4%"}
{"smiles": "Cc1ccccc1CS(=O)(=O)c1nnc([C@H](CC(C)C)NC(=O)OC(C)(C)C)o1", "inhibition": "35%"}
{"smiles": "O=S(=O)(Nc1cccc2ncccc12)c1cccs1", "inhibition": "98.1% (active)"}
{"smiles": "O=C(CN1CCN(CCC(=O)Nc2ccccc2F)CC1)Nc1ccc(Cl)cc1", "inhibition": "2%"}
{"smiles": "CC(C)n1c(CN(C)Cc2ccccc2)nc2c1c(=O)n(C)c(=O)n2C", "inhibition": "38.7%"}
{"smiles": "C=C(C(=O)c1ccccc1)C(C)CC(=O)c1ccccc1", "note": "(stereo unspecified)", "inhibition": "-8.9%"}
{"smiles": "COc1ccccc1[C@@H]1C(c2cccc(C)c2)=NN(c2ccccc2)[C@H]1C(=O)N1CCOC1=O", "inhibition": "-11.7%"}
{"smiles": "Fc1ccc(NC(=S)Nc2nccs2)cc1", "inhibition": "73.6% (active)"}
{"smiles": "CN(C)c1ccnc2sc3c(=O)n(Cc4ccccc4)cnc3c12", "inhibition": "69.1% (active)"}
{"smiles": "C/C(=N/NC(=S)Nc1cccc(C)c1)c1cccc([N+](=O)[O-])c1", "inhibition": "6.4%"}
{"smiles": "CC[n+]1c(/C=C2\\Sc3ccccc3N2C)ccc2cccc(C)c21", "inhibition": "70.3% (active)"}
{"smiles": "COc1ccc(-c2nnc(NC(=O)c3ccc(F)cc3)o2)cc1", "inhibition": "102% (active)"}
{"smiles": "Cc1cccc(NC(=O)c2cccc(NS(=O)(=O)c3ccc(Cl)cc3)c2)c1", "inhibition": "23.1%"}
{"smiles": "COc1ccc2cc3c(N)nn(C(=O)c4ccccc4Cl)c3nc2c1", "inhibition": "94.3% (active)"}
{"smiles": "CSC(=S)N/N=C(\\C)c1ccc(Br)cc1", "inhibition": "11.8%"}
{"smiles": "COc1ccc(-c2csc(NC(=O)c3ccccc3NS(=O)(=O)c3ccc(C)cc3)n2)cc1", "inhibition": "80.3% (active)"}
{"smiles": "COc1ccc(-c2cc3nc(C)n(N)c(=O)c3s2)cc1", "inhibition": "78.3% (active)"}
{"smiles": "COc1ccc(CC(=O)Nc2cccc(-c3nnc(-c4ccc(C)cc4)o3)c2)cc1OC", "inhibition": "77.2% (active)"}
{"smiles": "Oc1ccc(Oc2ccc3c(C(F)(F)F)cc(C(F)(F)F)nc3n2)cc1", "inhibition": "45.2%"}
{"smiles": "CC(C)c1ccc(-c2nc3ccccc3s2)cc1", "inhibition": "14.5%"}
{"smiles": "O=S(=O)(Nc1nc2ccccc2[nH]1)c1ccccc1", "inhibition": "34.8%"}
{"smiles": "O=C(Nc1ccc(N2CCN(C(=O)c3ccco3)CC2)c(Cl)c1)c1cc2ccccc2o1", "inhibition": "99.1% (active)"}
{"smiles": "CN(c1ccc(C(=O)Nc2ccccc2C(=O)N2CCOCC2)cc1)S(C)(=O)=O", "inhibition": "16.2%"}
{"smiles": "Cc1cc(S(=O)(=O)NCc2ccncc2)c(C)cc1Br", "inhibition": "22.7%"}
{"smiles": "CC(=O)Oc1c(C)cc(Cl)cc1C(=O)Nc1ccc([N+](=O)[O-])cc1Cl", "inhibition": "98.1% (active)"}
{"smiles": "COc1ccc(CNC(=O)c2ccc3ccccc3n2)cc1OC", "inhibition": "38%"}
{"smiles": "O=C(NCCc1ccccc1)C(c1cccs1)N(C(=O)CCl)c1ccc(Cl)cc1", "note": "(stereo unspecified)", "inhibition": "24.6%"}
{"smiles": "Cc1ccc(NC(=O)Cc2ncc(C(F)(F)F)cc2Cl)cc1Cl", "inhibition": "-15.6%"}
{"smiles": "CCOc1ccc(/C=C2\\C(=O)c3ccccc3OC2c2ccccc2)cc1", "note": "(stereo unspecified)", "inhibition": "-5.4%"}
{"smiles": "CC[n+]1c(/C=C/N(C)c2ccccc2)n(-c2ccccc2)c2ccc(-c3nc4ccccc4s3)cc21", "inhibition": "102% (active)"}
{"smiles": "C/C(=N\\NC(=O)c1ccc(Cl)cc1)c1ccccn1", "inhibition": "103% (active)"}
{"smiles": "O=C(NC(NC(=S)Nc1ccccc1Cl)C(Cl)(Cl)Cl)c1cccc(Cl)c1", "note": "(stereo unspecified)", "inhibition": "-7%"}
{"smiles": "C/C(=N\\NC(=O)c1cccc2ccccc12)c1ccccn1", "inhibition": "103% (active)"}
{"smiles": "COCCn1c(SCC(=O)N2CCc3ccccc3C2)nc2cc(Cl)ccc2c1=O", "inhibition": "13.3%"}
{"smiles": "CCCc1nnc(NC(=O)c2nc(S(=O)(=O)Cc3ccc(C)cc3)ncc2Cl)s1", "inhibition": "94.4% (active)"}
{"smiles": "C/C(=N\\NC(=O)Cc1ccc(Cl)cc1)c1ccccn1", "inhibition": "101% (active)"}
{"smiles": "O=C(NC(=S)N1CCN(c2ccc(C(F)(F)F)cc2[N+](=O)[O-])CC1)c1cccs1", "inhibition": "101% (active)"}
{"smiles": "Cc1ccccc1Nc1nc(N)nc(CCl)n1", "inhibition": "24.8%"}
{"smiles": "O=C(N/N=C/c1cccs1)c1n[nH]c2c1CCCC2", "inhibition": "1.7%"}
{"smiles": "Cc1ccc(C(=O)Nc2ccccc2-c2ccccc2)cc1[N+](=O)[O-]", "inhibition": "75.4% (active)"}
{"smiles": "N#CC1=C(N)N2C(=C(C#N)C1c1cccc(Br)c1)Nc1ccccc12", "note": "(stereo unspecified)", "inhibition": "89.3% (active)"}
{"smiles": "Nc1ccc2c(c1)C(=O)C(=O)c1ccccc1-2", "inhibition": "97.6% (active)"}
{"smiles": "COc1ccc(C(=O)Nc2nc3ccccc3s2)c(OC)c1", "inhibition": "88% (active)"}
{"smiles": "COCCn1c(C)cc(C(=O)CSc2nnc3ccccn23)c1C", "inhibition": "17.3%"}
{"smiles": "COc1ccc(NC(=O)c2cc(-c3ccco3)nc3ccccc23)cc1S(=O)(=O)N1CCOCC1", "inhibition": "45.6%"}
{"smiles": "CC(=O)NC(c1ccco1)c1ccc2cccnc2c1O", "note": "(stereo unspecified)", "inhibition": "26.6%"}
{"smiles": "CCC1C(=NO)C(CC)C(c2ccccc2)NC1c1ccccc1", "note": "(stereo unspecified)", "inhibition": "32.5%"}
{"smiles": "CC1CCCCN1S(=O)(=O)c1ccc(C(=O)Nc2nnc(-c3ccccc3Cl)o2)cc1", "note": "(stereo unspecified)", "inhibition": "97.2% (active)"}
{"smiles": "Cc1ccc(NC(=O)c2ccccc2NS(=O)(=O)c2ccc(Cl)s2)cc1S(=O)(=O)N1CCOCC1", "inhibition": "84.3% (active)"}
{"smiles": "COc1ccc(OC)c(Nc2nc(N)nc(CCl)n2)c1", "inhibition": "54.9% (active)"}
{"smiles": "CC(=O)n1c(Cl)c(NC(=O)CCl)c2ccccc21", "inhibition": "82.1% (active)"}
{"smiles": "O=C(c1ccc(S(=O)(=O)c2ccccc2Cl)c([N+](=O)[O-])c1)N1CCCCCC1", "inhibition": "26.2%"}
{"smiles": "COc1ccccc1Nc1nc(NCC2CCCO2)c2ccccc2n1", "note": "(stereo unspecified)", "inhibition": "39.1%"}
{"smiles": "CC1=CC(C)(C)Nc2ccc(OC(=O)CN3C(=O)CCC3=O)cc21", "inhibition": "86.9% (active)"}
{"smiles": "O=C(Oc1c(-c2ccccc2)c(=O)n2c3c(cccc13)CC2)c1ccc(F)cc1", "inhibition": "49.3%"}
{"smiles": "Cc1ccc(-n2nc3c(=O)n(C(C)C(=O)NCCC4=CCCCC4)nc(C)c3c2C)cc1", "note": "(stereo unspecified)", "inhibition": "54.3% (active)"}
{"smiles": "O=[N+]([O-])c1ccccc1S(=O)(=O)Nc1cccc2cccnc12", "inhibition": "35%"}
{"smiles": "C=CCN(CC=C)C(=S)NC(=O)c1ccc(-c2ccccc2)cc1", "inhibition": "104% (active)"}
